High-throughput results deposited in PubChem by several laboratories.
The list is a sample of the results.
CYP2C19 act = human CYP2C19 activators, primary screen, biochemical, luminescence; Cytochrome P450 2C19 (Homo sapiens), P33261; recombinant CYP2C19, luciferin-H EGE luminescence; active compounds read high; 0 = fully inhibited enzyme, 1 = untreated enzyme; activation factor at 5 µM; 96,000 tested, under 10 active; AID 1025, 2008;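 active = activation factor of at least 2 at 5 µM in the primary screen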
Target sequence (P33261 whole entry, looked up): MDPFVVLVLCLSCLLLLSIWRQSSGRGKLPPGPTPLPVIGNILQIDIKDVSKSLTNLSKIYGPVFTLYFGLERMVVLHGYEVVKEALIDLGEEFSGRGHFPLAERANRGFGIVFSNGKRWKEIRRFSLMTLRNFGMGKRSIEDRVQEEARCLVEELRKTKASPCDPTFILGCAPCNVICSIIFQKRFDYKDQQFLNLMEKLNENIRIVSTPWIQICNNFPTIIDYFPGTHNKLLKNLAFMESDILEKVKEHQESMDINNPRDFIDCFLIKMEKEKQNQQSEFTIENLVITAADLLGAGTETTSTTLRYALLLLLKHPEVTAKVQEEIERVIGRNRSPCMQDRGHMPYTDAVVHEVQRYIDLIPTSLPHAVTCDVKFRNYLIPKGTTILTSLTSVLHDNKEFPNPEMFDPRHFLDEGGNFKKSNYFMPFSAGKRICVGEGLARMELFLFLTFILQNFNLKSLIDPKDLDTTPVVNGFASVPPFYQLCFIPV
CYP2C9 inhib = blockers of cytochrome P450 2C9 activity – biochemical, luminescence, ADME assay, primary screen | P11712 | CYP2C9 Supersomes, luciferin-H conversion | inhibition, % at 5 µM | 20% of 96,000 active;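 active = blocking of liver enzyme CYP2C9 beyond about 50% at 5 µM, limit read from the data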
PostGolgi ctrl = growth inhibition of yeast control strain, primary screen, counter-screen for post-Golgi transport modulator project. efflux-deficient yeast background strain, growth absorbance A615, 16 h. inhibition, % at 10 µM. 5% of 98,000 active. AID 738, 2007
PostGolgi yeast = phenotypic screen on post-Golgi transport, primary screen; inhibition, % at 10 µM; post-Golgi transport phenotypic cell assay; 0.9% of 98,000 active;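 also: yeast cells grown in 1536-well plates; yeast grown about 18 h at 30C before absorbance read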
CYP2C19 inh = blockers of cytochrome P450 2C19 activity – biochemical, luminescence, ADME assay, primary screen. P33261. CYP2C19 Supersomes, luciferin-H EGE luminescence, 30 min. inhibition, % at 5 µM. 21% of 96,000 active;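 active = CYP2C19 inhibition above a set limit at 5 µM in the primary screen, cut at about 50% in these data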
CYP2C9 act = human CYP2C9 activators, primary screen, biochemical, luminescence; Cytochrome P450 2C9 (Homo sapiens), P11712; recombinant CYP2C9, luciferin-H conversion; active compounds read high; factor 1 = untreated enzyme, 0 = blocked; activation factor at 5 µM; 1.4% of 96,000 active; AID 1024, 2008;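 active = activation factor of 2 or more for CYP2C9 at a 5 µM dose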
Of the large screens only hits and unclear results are named; the others gave an inactive call. Rule as the data show it, unless noted: active = inhibition above about 30%; inactive = the rest.

CCCC(=O)C1=C(O)C(C(=O)OC)C(C)(C)CC1=Nc1ccc(N)cc1 (configuration not stated)	CYP2C19 inh 51.7
O=C(CNC(=O)c1ccc(Br)cc1)NCCc1nc2ccccc2[nH]1	CYP2C9 inhib 58.0
Cc1ccc(S(=O)(=O)NCCCN2CCOCC2)cc1C	none (no result: CYP2C19 act, CYP2C9 inhib, CYP2C19 inh, CYP2C9 act)
Cn1nc(OC(=O)Nc2ccccc2)cc1C(F)(F)F	none
COCc1cc(C)nc(SCC(=O)N2CCC(C)CC2)c1C#N	none
CC(C)(C)C(=O)N1CCCC1C(=O)O (configuration not stated)	none
COc1ccc(OC)c(-c2cc(C(=O)Nc3cc(C)on3)no2)c1	none
COC(=O)c1ccc(COc2ncnc3c(Cl)cc(Cl)cc23)o1	CYP2C9 inhib 62
CCCn1c(CC)nc([N+](=O)[O-])c1Sc1ccc(F)cc1	none
CCCCC(=O)Nc1ccc(NC(=O)C(C)C)cn1	none
Cc1cccc(N(CC(=O)N/N=C/c2ccc(OCC(=O)NCc3ccco3)cc2)S(C)(=O)=O)c1C	CYP2C9 inhib 96, CYP2C19 inh 77
O=C(Nc1ccc2nsnc2c1)c1cccs1	PostGolgi ctrl 40, CYP2C19 inh 55
COc1ccc(CCNC(=O)COC(=O)c2cnccn2)cc1	none
Cc1ccc(S(=O)(=O)Nc2nc3n(n2)C(c2ccc(Cl)cc2)CC(=O)N3)cc1 (configuration not stated)	none
COc1ccc(CC(=O)OCc2cc3cccc(C)c3[nH]c2=O)cc1	none
CCOC(=O)N1CCN(C(=S)Nc2cc(OC)c(OC)cc2C(=O)OC)CC1	CYP2C19 inh 98
O=C(CSc1nnc(-c2cccnc2)n1Cc1ccco1)N1CCc2ccccc21	CYP2C19 inh 56
O=C(CSc1ncn(-c2ccccc2)n1)N1CCN(c2ccccc2)CC1	CYP2C9 inhib 58.6, CYP2C19 inh 63.6
CN(C)S(=O)(=O)c1ccc(S(=O)(=O)N(Cc2ccco2)Cc2ccccc2Cl)cc1	none
Cc1ccc(NC(=O)CO/N=C(\N)c2nonc2N)cc1	CYP2C19 inh 70
COc1ccc(OC)c(-c2cc(C(=O)Nc3c(C)nn(Cc4ccccc4)c3C)no2)c1	PostGolgi ctrl 37.7
CCOC(=O)C(NCc1ccccn1)(NC(=O)c1cccnc1)C(F)(F)F (configuration not stated)	none
CC1(C(=O)c2ccccc2)C2c3c(ccc4ccccc34)OC(=O)C21C(=O)N1CCOCC1 (configuration not stated)	PostGolgi ctrl 46.4
O=C(CCC1CCCCC1)Nc1ccccc1O	CYP2C9 inhib 63.7, CYP2C19 inh 93.2
CCOC(=O)C(NC(=O)c1ccccc1)=C1CCCCC1	none
Cn1cc(CN2CCN(c3ccccc3)CC2)c2ccccc21	none
COc1ccccc1NC(=O)C1=C(C)Nc2nc(-c3cccs3)nn2C1c1cccnc1 (configuration not stated)	none
COc1ccc(C(=O)NC(=O)COC(=O)C2COc3ccccc3O2)cc1 (configuration not stated)	none
Cc1nc2scc(-c3ccco3)c2c(=O)n1/N=C/N(C)C	CYP2C19 inh 64.8
C=CCSC1=C(C#N)C(c2ccccc2OC)CC(=O)N1 (configuration not stated)	none
CCOC(=O)c1cc(=O)n(Cc2ccccc2C)c2ccccc12	none
CCOc1ccc(NC(=O)C2CCC(N3C(=O)C4CC=CCC4C3=O)CC2)cc1 (configuration not stated)	CYP2C9 inhib 52, CYP2C19 inh 52
Cc1cccc(C(=O)NN(C)c2nc(-c3ccccc3)nnc2C(F)(F)F)c1	none
Cc1ccc(C(=O)/C=C/c2c[nH]c3ccccc23)cc1	CYP2C9 inhib 69, CYP2C19 inh 68
CCS(=O)(=O)N1CCCC(C(=O)NCc2ccc3c(c2)OCO3)C1 (configuration not stated)	none
CC(=O)c1cccc(NC(=O)/C(=C\c2ccco2)NC(=O)c2cccs2)c1	none
COC(=O)c1ccccc1NC(=O)CSCC(=O)Nc1ccccc1	CYP2C19 inh 53.4
CCOC(=O)C(C)c1ccc2cc(OC)ccc2c1 (configuration not stated)	CYP2C19 inh 52.3
O=C(O)CCC1COc2ccccc2O1 (configuration not stated)	none
O=C(COc1ccc(Cl)cc1Cl)N(Cc1ccco1)C1CCS(=O)(=O)C1 (configuration not stated)	none
CCOC(=O)c1c(-c2ccccc2)[nH]c2ccc(O)cc12	none
CC(=O)c1cccc(N(CC(=O)O)S(C)(=O)=O)c1	none
Cc1ccccc1CN1CCN(C/C=C/c2ccccc2)CC1	none
CCCCOC(=O)C(C#N)c1nc2ccccc2nc1N1CCOCC1 (configuration not stated)	PostGolgi ctrl 37, CYP2C19 inh 52
Nc1nnc(CCc2ccccc2)s1	none
CCn1cc(C(=O)N2CCc3ccccc32)c(=O)c2cc(S(=O)(=O)N3CCOCC3)ccc21	none
Cc1cccc(NC(=O)C(=O)NCc2ccccn2)c1	none
OC1(c2cccnc2)CCN(Cc2nnnn2C2CCCCC2)CC1	none
N#C/C(=C1/CCCCCN1)c1nc2ccccc2s1	none
CN(C)CC(C)(C)NS(=O)(=O)c1ccc(Cl)cc1	CYP2C19 inh 56
Cc1cc(C)c(C)c(OCC(=O)NCCN(C)C)c1	none
C=CCN1C(=O)C2(/C(=C(\O)c3ccc4c(c3)OCCO4)C(=O)C(=O)N2CCCOC)c2ccccc21 (configuration not stated)	PostGolgi ctrl 41.5
CCN(c1ccccc1)S(=O)(=O)c1ccc(OC)c(OC)c1	CYP2C19 inh 56
CCCCC(=O)NC(Nc1nc(C2CC2)cs1)(C(=O)OCC)C(F)(F)F (configuration not stated)	PostGolgi ctrl 36, CYP2C19 inh 63
Cc1cc(NC(=O)CN2C(=O)NC(Cc3ccccc3)C2=O)no1 (configuration not stated)	none
CCC(=O)Oc1ccc(-c2nc(-c3cccnc3)no2)cc1	CYP2C9 inhib 70, CYP2C19 inh 68
COc1cc(C(c2c(C)[nH][nH]c2=O)c2c(C)[nH][nH]c2=O)ccc1OCc1ccc([N+](=O)[O-])cc1	none
